An excerpt weighted towards active compounds, which were near 4.7% of everything screened.
D1 potentiator – Potentiators of Human D1 Dopamine Receptor: qHTS; D(1A) dopamine receptor (Homo sapiens), P21728; HEK293 TREx D1 cells, calcium flux, dopamine EC20 potentiation; potentiation, % at 10 µM; hit rate 0.036% among 360,000; AID 504651, 2011; in the data active means potentiation above about 30%
TRHR ag – qHTS for Small Molecule Agonists and Allosteric Enhancers of Human TRH Receptor: Primary Screen for Agonists | Thyrotropin-releasing hormone receptor (Homo sapiens), P34981 | TRHR cells, calcium flux fluo-8, FDSS agonist mode | activation, % at 2 µM | hit rate 0.18% among 360,000
Target sequence (P34981 whole entry, looked up): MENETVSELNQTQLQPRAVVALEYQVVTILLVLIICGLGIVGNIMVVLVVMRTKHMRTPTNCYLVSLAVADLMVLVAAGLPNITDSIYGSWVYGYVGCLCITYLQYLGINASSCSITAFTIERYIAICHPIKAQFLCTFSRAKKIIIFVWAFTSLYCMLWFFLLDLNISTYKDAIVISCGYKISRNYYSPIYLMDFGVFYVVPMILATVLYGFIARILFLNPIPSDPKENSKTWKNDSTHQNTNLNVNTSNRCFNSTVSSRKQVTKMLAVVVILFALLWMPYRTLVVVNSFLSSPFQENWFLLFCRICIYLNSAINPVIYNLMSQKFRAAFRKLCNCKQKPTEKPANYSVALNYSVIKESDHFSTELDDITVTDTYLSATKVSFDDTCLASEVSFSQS
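Agonist-mode FDSS calcium read (Ex 480/Em 530, 1 s cycles) in 1536-well TRHR cells with fluo-8 dye, after 10-cycle baseline and 23 nL compound addition; TRH at EC20 (10 nM final) added afterwards for the enhancer phase.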
D1 antag – Antagonist of Human D 1 Dopamine Receptor: qHTS; activity change, negative = inhibition, % at 10 µM; HEK293 TREx D1 cells, calcium flux, dopamine EC80; stronger effect = lower value; hit rate 3.2% among 360,000; D(1A) dopamine receptor (Homo sapiens), P21728; AID 504652, 2011; in the data active means activity change below about -30%
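HEK293 T-REx cells expressing inducible, force-coupled D1 receptor; no-wash Ca dye, 30–90 min RT. Cmpd → 180 s read at 1 Hz → EC80 DA → 180 s read.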
D1 ag – Allosteric Agonists of the Human D1 Dopamine Receptor: qHTS; activation, % at 2 µM; AID 504660, 2011; hit rate 1% among 360,000; D(1A) dopamine receptor (Homo sapiens), P21728; HEK293 T-REx D1 cells, calcium flux, agonist mode
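Agonism was scored from calcium flux recorded over 180 s (1 read/s) after pintool compound addition, following a 10-cycle baseline. Cells were inducible force-coupled HEK293 TREx D1, plated overnight at 30 C and loaded with no-wash calcium dye.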
TRHR PAM – qHTS for Small Molecule Agonists and Allosteric Enhancers of Human TRH Receptor: Primary Screen for Enhancers | Thyrotropin-releasing hormone receptor (Homo sapiens), P34981 | TRHR cells, fluo-8 calcium fluorescence, EC20 TRH enhancement | enhancement, % at 2 µM | hit rate 0.66% among 360,000; in the data active means enhancement above about 30%
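TRHR-expressing cells loaded with fluo-8 calcium dye were read kinetically (ex 480/em 530) during compound addition, then stimulated with an EC20 of TRH (10 nM final). Enhancement of the Gq-mediated intracellular calcium response was scored.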
Large screens that a line does not name were inactive; ! = not confirmed by another sample. Unless noted, no stated cut-off is given here; in the data, active means activation above about 30%; inactive means the rest.

CCn1cc([N+](=O)[O-])c(C(=O)N2N=C(c3cccc4ccccc34)CC2c2ccccc2O)n1 (stereo not given)	none
CN(c1ccccc1)S(=O)(=O)c1ccc(NC(=O)c2nc(S(C)(=O)=O)ncc2Cl)cc1	D1 antag -47
O=C(COc1ccc(C(=O)c2ccccc2)cc1)NCc1ccc(F)cc1	D1 antag -39
COc1ccc(CCn2c(-c3ccccc3)nc3c(c(=O)c4ccccc4n3C)c2=O)cc1	none
CC12CCC(=O)N1C(C(=O)N1CCN(c3ccccc3)CC1)CS2 (stereo not given)	none
COc1ccc(-c2c(C)nn3c4c(cnc23)C(=O)CC(c2ccc(C)cc2)C4)cc1 (stereo not given)	none
Oc1ccc(Br)cc1/C=N/Nc1nc(N2CCCCC2)nc(N2CCOCC2)n1	none
CN(C)CCN(CC1CCCN(Cc2ccccc2F)C1)C(=O)c1ccc(F)cc1 (stereo not given)	none
Cc1ccc(NS(=O)(=O)c2ccc3c(c2)oc(=O)n3C)cc1	none
CCOC(=O)c1c(-c2ccccc2)csc1NC(=O)c1nc(S(=O)(=O)CC)ncc1Cl	D1 antag -47
Cc1ccc(NC(=O)CSc2nnc(-c3cc4occc4n3C)n2-c2ccccc2C)c(C)c1	none
O=C(Nc1ccc(Br)cc1Cl)c1ccc2c(=O)n3c(nc2c1)CCC3	none
O=C(CCSc1ccc(Cl)c(Cl)c1)NC12CC3CC(CC(C3)C1)C2	D1 ag 41
N=c1c2c(-c3ccccc3)c(-c3ccccc3)n(Cc3ccco3)c2ncn1CCCn1ccnc1	none
O=C(NC1CCCCCC1)C1CCN(S(=O)(=O)c2ccc(F)cc2)CC1	none
CCC(=O)c1c[nH]c(C(=O)N2CCOCC2)c1	D1 antag -37
CCOc1ccccc1CNCCN1CCOCC1	none
COc1cccc(C(=O)C2CCCN(Cc3cccn3-c3ccccn3)C2)c1 (stereo not given)	D1 antag -32.4
Cc1ccc(S(=O)(=O)Nc2cc(C)on2)cc1	none
COc1ccc(N2C(=O)NC(NS(=O)(=O)c3ccc(NC(C)=O)cc3)(C(F)(F)F)C2=O)cc1 (stereo not given)	D1 antag -51!
CCOc1ccc(C(=O)NCC(=O)OCC(=O)Nc2nnc(-c3ccccc3)o2)cc1	none (no result: D1 potentiator)
CC(CCc1ccccc1)NC(=O)C1CCCN(C(=O)c2cc3sccc3n2C)C1 (stereo not given)	D1 antag -39
CCc1ccc(CN2CCC(n3nccc3NC(=O)c3ccccc3C)CC2)cc1	none
Cc1cc(NC(=O)Nc2nnc(N(C)Cc3ccccc3)s2)ccc1Br	none
Cc1nn(C(C)C(=O)NCCN2CCCCCC2)c(=O)c2nn(-c3ccccc3)c(C)c12 (stereo not given)	TRHR PAM 30
COc1ccc(C2=NS(=O)(=O)N(C)C(C(=O)N3CCCCC3)=C2)cc1OC	none
O=C(NCCCN1CCN(c2ccc(F)cc2)CC1)Nc1ccc(Cl)cc1	D1 antag -77, D1 ag 69
NC(=O)c1ccc(C(=O)N/N=C/c2cccc(Oc3ccccc3)c2)cc1	TRHR PAM 36
Cc1oc(-c2cccc(Cl)c2)nc1CN1CCCC(C(=O)N2CCN(c3ccc(F)cc3)CC2)C1 (stereo not given)	D1 antag -64.1, D1 ag 34.6
Fc1cccc(NCc2cccn2-c2nnc(N3CCOCC3)s2)c1	none
CC(=O)c1ccc(O)c(CSc2nncn2C)c1	D1 antag -32
CCOc1ccc2cc(-c3nnc(Nc4ccc(C)cc4)s3)c(=O)oc2c1	none
COCCNC(=O)Cn1cc(/C=C(\C#N)C(=O)NC2CCCC2)c2ccccc21	D1 potentiator 33
CCc1c(C)c2cc(Cl)c(O)c(CN(CC)CC)c2oc1=O	TRHR PAM 38
Cc1cc(C(=O)CN2C(=O)C(=O)N(Cc3ccco3)C2=O)c(C)n1CCc1ccc(F)cc1	none
CCN1CCN(c2cc(=O)n(Cc3ccc(F)cc3)c(=O)[nH]2)CC1	none
CCOC(=O)c1c(NC(=O)C(C)N2CCN(C(=O)c3ccco3)CC2)sc2c1CCCC2 (stereo not given)	D1 ag 39.9
C=CCN(CC=C)C(=O)c1ccc(OC2CCN(C(C)=O)CC2)c(OC)c1	D1 antag -42
Cn1c(=O)nc2n(Cc3ccccc3)c3ccccc3cc-2c1=O	TRHR PAM 31
CC(Oc1ccc(Br)cc1)C(=O)O/N=C(\N)c1ccncc1 (stereo not given)	none
